Screening data (PubChem)
rTrxR1 inhibitor = rat TrxR1 inhibition | O89049 | recombinant rTrxR1, NADPH fluorescence consumption, selenite substrate | Potency, µM (series often up to 114 µM), for inactives: top-dose activity change, negative = inhibition, hits mostly inhibitors | 1% of 390,000 active | AID 588453; further: on the % scale 0 is the no-effect control and ±100 the full control effect; nearly all actives have a fitted effect of over 65% in size
Target sequence (O89049 whole entry, looked up): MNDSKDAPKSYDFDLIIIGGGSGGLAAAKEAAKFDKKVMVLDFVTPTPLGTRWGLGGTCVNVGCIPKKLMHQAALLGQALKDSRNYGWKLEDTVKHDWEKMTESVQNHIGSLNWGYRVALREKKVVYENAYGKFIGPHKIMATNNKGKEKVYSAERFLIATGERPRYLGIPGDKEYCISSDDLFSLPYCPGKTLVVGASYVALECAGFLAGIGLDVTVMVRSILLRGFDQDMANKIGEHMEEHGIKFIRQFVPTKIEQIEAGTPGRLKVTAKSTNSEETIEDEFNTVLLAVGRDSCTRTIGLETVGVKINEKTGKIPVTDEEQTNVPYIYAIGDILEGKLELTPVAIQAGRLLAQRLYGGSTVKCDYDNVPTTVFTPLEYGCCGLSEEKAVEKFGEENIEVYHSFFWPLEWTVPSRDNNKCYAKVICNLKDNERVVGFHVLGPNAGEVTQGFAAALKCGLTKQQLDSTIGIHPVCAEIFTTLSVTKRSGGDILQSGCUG
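Rat TrxR1 (90 nM in the dispensed reagent) was pre-reduced with 400 uM NADPH for 5 min at room temperature, then incubated with compound for 15 min. After 400 uM selenite was added, NADPH fluorescence (Ex 340/Em 450 nm) was followed for 8 min.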
Glioma ERSR ind = induces the endoplasmic reticulum stress response in human glioma cells; U87-MG GRP78 promoter luciferase reporter, 16 h; Potency, µM, for inactives: top-dose activation, usual class: activators; 0.02% of 420,000 active; further: series mostly up to about 76 µM; % of control where 0% means no effect; nearly all actives have a fitted effect of over 35% in size
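Stably transfected U87-MG human glioma cells carrying a GRP78-based luminescent sensor were seeded at 1000 cells/well, pin-dosed with compounds and incubated 16 h. Luciferase reagent was then added, and end-point luminescence was read after 10 min at room temperature.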
12-LOX inh = blocks human arachidonate 12S-lipoxygenase. P18054. purified 12hLO, xylenol orange hydroperoxide absorbance. Potency, µM (doses to about 108 µM), inactives show at the highest dose activity change, negative = inhibition, hits mostly inhibitors. 1.1% of 580,000 active; further: on the % scale 0 is the no-effect control and ±100 the full control effect
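Hydroperoxide product was detected by ferrous iron/xylenol orange as the 573 to 405 nm absorbance ratio. Arachidonic acid at 40 uM (final) was turned over for 30 min at room temperature by 150 nM human 12hLO, pH 7.0 Hepes buffer, after 15 min compound preincubation.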
TrxR1 substrate = substrates of rat thioredoxin reductase 1. O89049. Potency, µM (highest dose often 114 µM), without a hit: top-dose activity change, negative = substrate turnover. 0.01% of 390,000 active. purified TrxR1 substrate turnover, NADPH consumption readout. AID 588456; further: on the % scale 0 is the no-effect control and ±100 the full control effect; nearly all actives have a fitted effect of over 50% in size
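Rat TrxR1, dispensed at 90 nM, was prereduced with 400 uM NADPH (final) for 5 min at ~22 deg C, then incubated with compound 15 min before 400 uM selenite. A first-read NADPH fluorescence drop versus no-compound background flagged substrates.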
mIDH1 inhibitor = human IDH1 R132H inhibition; O75874; IDH1-R132H enzyme, NADPH consumption, diaphorase/resazurin fluorescence; Potency, µM (doses to about 76.6 µM), inactives show top-dose activity change, negative = inhibition, hits mostly inhibitors; 0.093% of 390,000 active; AID 602179; further: on the % scale 0 is the no-effect control and ±100 the full control effect; nearly all actives have a fitted effect of over 65% in size
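IDH1-R132H (0.5 ug/mL) preincubated 30 min with compound, then NADPH (0.016 mM) and alpha-KG (2 mM) added; 80 min at RT, pH 7.5. Remaining NADPH coupled via diaphorase/resazurin to fluorescence (540/590 nm); concentration-response curves normalized to no-enzyme control.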
Anesthetic bind = candidate novel general anesthetic via apoferritin binding; P02791; apoferritin/1-aminoanthracene competitive binding, fluorescence; Potency, µM (doses to about 77.5 µM), for the others: at the highest dose activity change, negative = displacement, hits mostly inhibitors; 0.074% of 350,000 active; further: on the % scale 0 is the no-effect control and ±100 the full control effect; nearly all actives have a fitted effect of over 20% in size
Target sequence (P02791 2-175 limits assumed): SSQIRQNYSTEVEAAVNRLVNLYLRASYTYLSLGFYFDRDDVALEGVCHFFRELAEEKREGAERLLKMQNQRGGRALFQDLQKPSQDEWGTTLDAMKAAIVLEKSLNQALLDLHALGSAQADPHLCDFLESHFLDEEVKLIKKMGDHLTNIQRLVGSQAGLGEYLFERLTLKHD
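Probe: 1-aminoanthracene (50% saturated, PBS). Protein: horse-spleen apoferritin, 10 uM. Incubation: 10 min, room temperature. Detection: 380 nm excitation, 535 nm emission. Analysis: normalized response, four-parameter Hill.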
The depositor's hits bear a star; ? = inconclusive; nt = no result shown; ! = not active in a repeat; [ ] = remark or other dose. Rows were chosen to be rich in hits. Some 1.7% of all compounds tested hit in one or more screens of this group. The call rests on the fitted dose curve; in most records, active means well fitted curve in the direction sought with a large enough effect; inconclusive means small, poorly fitted or top-dose-only effect, or another doubt; inactive means no such curve, though single readings can be large; an effect the other way counts as inactive or inconclusive. Potency means the concentration at half of the fitted maximal effect.

SMILES	rTrxR1 inhibitor	Glioma ERSR ind	12-LOX inh	TrxR1 substrate	mIDH1 inhibitor	Anesthetic bind
O=C(/C=C/c1ccccc1)C1=C(O)C(=O)N(CCO)C1c1cccc([N+](=O)[O-])c1 (centres undefined)	5%[57.1 µM]	1%	22µM*	-11%[57.1 µM]	-2%	-14%
Cc1ccccc1-c1nnc2sc(NC(=O)c3ccc(F)cc3)nn12	nt	nt	32µM*	nt	nt	nt
CC(C)n1c(=O)[nH][nH]c1=S	-3%[57.1 µM]	0%	35µM*	3%[57.1 µM]	2%	-1%
O=C(CCc1nc2ccccc2[nH]1)N1CCN(C(=O)c2ccco2)CC1	8%[57.1 µM]	-5%	482%	-7%[57.1 µM]	12%	1%
CCn1c(SCC(=O)c2ccc3c(c2)OCCO3)nnc1-c1ccco1	50µM*	-2%	?	1%	14%	-20%
Cc1ccc(C2NC(=O)c3c(sc(C)c3C)N2)c(O)c1 (centres undefined)	-42%[57.1 µM]	13%	40µM*	6%	0%	-3%
Cc1oc2c(cc(NS(=O)(=O)c3ccc(Cl)cc3)c3ccccc32)c1C(=O)O	1%	12%	40µM*	1%	12%	-4%
Cc1nn(CC(=O)NCCCN2CCCCC2)c(=O)c2nc(-c3ccccc3)sc12	nt	nt	35%	nt	nt	nt
NCC(=O)N1CCCC2(Cc3ccccc3CN2S(=O)(=O)c2ccccc2)C1 (centres undefined)	nt	nt	7%[6.33 µM]	nt	nt	nt
Cc1sc2ncn(-n3c(C)ccc3C)c(=O)c2c1C	?	-6%	-27%	-6%	1%	?
Cc1[nH]c2ccccc2c1/C=C/C(=O)C(F)(F)F	nt	nt	-37%	nt	nt	nt
O=c1c(-c2cccs2)nc2cnc(N3CCNCC3)nc2n1C1CC1	nt	-4%	?	nt	nt	nt
Cc1cccc(CN2CCN(C(=O)CCl)CC2)c1	11µM*	-13%	-11%	7%	1%	0%
CC(=O)OC[C@@H]1O[C@@H](O/N=C2/C[C@@H](O)[C@@H](O)[C@@H]3[C@@H]4C(=O)N(C(C)(C)C)C(=O)[C@H]4CC[C@H]23)[C@H](OC(C)=O)[C@H](OC(C)=O)[C@@H]1OC(C)=O	nt	-2%	nt	nt	nt	-3%[15.3 µM]
Cc1ccc(-c2csc3nc4cc(C(=O)NC5CCC(O)CC5)ccc4c(=O)n23)cc1 (centres undefined)	-15%	-2%	11µM*	20%	0%	3%
CCOC(=O)COc1cc(Br)c(/C=N/Nc2ccccc2)cc1OC	6%	35µM*	?	9%	7%	-19%
CS(=O)(=O)N1CCN(/[N+]([O-])=N/Oc2ccc([N+](=O)[O-])cc2[N+](=O)[O-])CC1	8.9µM*	-12%	nt	-3%	nt	nt
Cc1ccccc1NC(=S)NCCc1ccccc1	-7%	-2%	?	-6%	1%	-15%
CCCN1CCN(C(=O)c2c(C)oc3c2CN(Cc2ccc(C)cc2)CC3)CC1	nt	nt	13µM*	nt	nt	nt
O=S(=O)(c1ccc2ccccc2c1)N(Cc1ccco1)Cc1cccs1	nt	nt	50µM*	nt	nt	nt
CCOC(=O)N1CC=C2C(C#N)=C(N)C(C#N)(C#N)[C@H](c3ccc(OC(C)C)c(OCC)c3)[C@H]2C1	?	-2%	-2%	3%[57.1 µM]	?	?
N#C/C(=C/c1ccccc1OCCOc1ccccc1)c1ccccc1	nt	nt	-3%	nt	nt	nt
Cc1ccc(C(c2c(O)nc3n(c2=O)CCS3)c2c(O)nc3n(c2=O)CCS3)cc1	2.8µM*	2%	-28%	13%[57.1 µM]	0%	1%
CN1CCN(c2cc(-c3ccoc3)ncn2)CC1	nt	2%	11µM*	nt	nt	nt
CNC(=O)[C@@H]1C[C@H](Oc2ccccc2)CN1S(=O)(=O)Cc1ccccc1	nt	nt	15%	nt	nt	nt
SMILES	rTrxR1 inhibitor	Glioma ERSR ind	12-LOX inh	TrxR1 substrate	mIDH1 inhibitor	Anesthetic bind
O=C(CSc1nnc(Cc2cccs2)n1Cc1ccco1)Nc1cccc(Cl)c1	25µM*	-3%	0%	6%	0%	-14%
Cc1ccc(N=C2NC(=O)/C(=C/C=C/c3ccco3)S2)cc1	45µM*	1%	32µM*	-5%	8%	?
Cc1nc(SCc2nc3ccccc3[nH]2)c2oc3cc(Br)ccc3c2n1	7%[57.1 µM]	3%	-5%	2%	nt	nt
CCOc1ccc(NC(=O)C(c2ccccn2)N(C(=O)CCl)c2ccc(OCC)cc2)cc1 (centres undefined)	79µM*	4%	nt	-6%	3%	1%
CC1(C)CC(CCN2CCCCC2)(c2cccc(C(F)(F)F)c2)CCO1 (centres undefined)	nt	nt	1.8µM*	nt	nt	nt
CCOC(=O)C1=NN(N=O)C2(CC(=O)N(c3cc(C)cc(C)c3)C2=O)C1 (centres undefined)	16µM*	-2%	?	3%[57.1 µM]	0%	-22%
O=C(CCNc1ccc(Cc2ccncc2)cc1)c1cccc([N+](=O)[O-])c1	?	-17%	6%	5%[57.1 µM]	-1%	?
CCOC(=O)N1C(=O)[C@](c2ccc(Cl)cc2)(C(C)C)N1C(=O)OCC	45µM*	3%	?	-7%	-7%	-1%
O=C(N/N=C/c1ccc([N+](=O)[O-])o1)c1ccc(NS(=O)(=O)c2cccs2)cc1	10µM*	-9%	-22%	-3%	0%	-13%
N#CC1=C(S)N(c2ccc(F)cc2)C(c2ccco2)NC1=O (centres undefined)	11%[57.1 µM]	-3%	45µM*	-6%	0%	-13%
Cc1ccc(NC(=O)CSc2ncc3c(n2)-c2ccccc2N(C)S3(=O)=O)c(Cl)c1	33%[57.1 µM]	-4%	-13%	11%[57.1 µM]	6%	5%
CN1CCN(S(=O)(=O)c2ccc(Sc3nnnn3-c3ccccc3)c([N+](=O)[O-])c2)CC1	?	-5%	-12%	3%	1%	-14%
O=C(C[n+]1c(Cl)cc(Cl)c2ccccc21)c1ccccc1	71µM*	-3%	nt	5%	nt	nt
COc1cc(CC2C(=O)Nc3ccccc32)cc(C)c1O (centres undefined)	6%	-6%	-8%	-4%	-5%	-8%
O=C(C1CC1)N1CCC2(CC1)CC(Cc1nc(-c3ccncc3)no1)CCO2 (centres undefined)	nt	nt	-2%	nt	nt	nt
O=C(c1cccc(F)c1)N1CCC(N2CC3CC(C2)[C@H]2CCCC(=O)N2C3)CC1 (some centres undefined)	nt	nt	10%	nt	nt	nt
Cc1ccc(-c2nc(NCc3ccco3)c3ccccc3n2)cc1	6%	3%	-18%	-4%	-11%	-18%
Cc1ccccc1NC(=S)NC(=O)/C=C/c1ccco1	16µM*	-6%	0%	5%	5%	-19%
CS(=O)(=O)N1CCN(/[N+]([O-])=N/Oc2ccc([N+](=O)[O-])cc2[N+](=O)[O-])CC1 (tested in a mixture with another compound)	11µM*	-5%	nt	5%	nt	nt
Cc1nnc2n1CCC(NS(=O)(=O)c1ccccc1F)CC2 (centres undefined)	nt	nt	13%	nt	nt	nt
Cc1cnc2c3c(cc(Cl)c2c1)-c1ccccc1S(=O)(=O)N3	32µM*	-10%	nt	8%	nt	nt
Cc1scc(C(=O)NNC(=S)NCC2CCCO2)c1C (centres undefined)	-15%	-2%	306%[57.4 µM]	-10%	8%	-7%
COC(=O)C(NC(=O)COc1ccccc1)(Nc1nc2c(s1)CCCC2)C(F)(F)F (centres undefined)	32µM*	1%	-15%	-7%	-2%	6%
COc1ccc(OCc2nnc3n2N=C(c2ccc(OC)cc2)CS3)cc1	9%[57.1 µM]	-3%	-23%	5%[57.1 µM]	2%	8.9µM*
